# KB-V1 cytotox = kills drug-selected multidrug resistant KB-V1 cells; KB-V1 MDR cells viability, CellTiter-Glo, 72 h; 400,000 compounds, 3.4% hits; Potency, µM (titrated, usually from 46.1 µM), most hits filed as cytotoxic; AID 1347076; note: % is set by controls: 0 for no effect and ±100 for the full control effect; nearly all actives have a fitted effect of over 60% in size
#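 KB-V1 cells (P-gp-expressing MDR subline of KB-3-1) in phenol-red-free DMEM with 10% FBS were exposed to library compounds over a concentration series for 72 h at 37 degrees C. Viability read by CellTiter-Glo luminescence; concentration-effect curves fitted after normalization.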
# KB-3-1 cytotox = KB-3-1 parental cell cytotoxicity; Potency, µM (series often up to 46.1 µM), actives largely listed as cytotoxic; 400,000 compounds, 1.4% hits; KB-3-1 viability, CellTiter-Glo ATP luminescence, 72 h; note: % is set by controls: 0 for no effect and ±100 for the full control effect; nearly all actives have a fitted effect of over 60% in size
#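 Cytotoxicity measured as CellTiter-Glo luminescence after 72 h at 37 C. Compound titrations were pinned onto drug-naive KB-3-1 parental adenocarcinoma cells grown in DMEM with 10% FBS, and normalized data fitted to concentration-response curves.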
# MCF10A rereplic = inducers of DNA re-replication in MCF 10A breast cells; MCF 10A DNA re-replication, Hoechst nuclear intensity, 48 h; Potency, µM (titrated, usually from 46.1 µM), for inactives: at the top dose activity, positive = re-replication, most hits filed as activators; 350,000 compounds, 2.9% hits; AID 624296; note: % of control where 0% means no effect; nearly all actives have a fitted effect of over 50% in size
# SW480 rerep = inducers of DNA re-replication in SW480 colon cancer cells; SW480 DNA re-replication, Hoechst DNA content imaging, 48 h; Potency, µM (titrated, usually from 46.1 µM), without a hit: at the top dose re-replication activation, usual class: activators; 340,000 compounds, 1.8% hits; note: % of control where 0% means no effect; nearly all actives have a fitted effect of over 55% in size
#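 250 cells/well; 23 nL cpd via pin tool; 48 hr, 37 C, 5% CO2; Hoechst 40 min; imager read of total nuclear intensity, ex 405/em 500-530 nm.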
# PINK1 expr mod = modulators of PINK1 expression; PINK1 immunofluorescence, high-content cytometry, 24 h; Potency, µM (titrated, usually from 76.6 µM), for the others: at the top dose activation (PINK1 increase), most hits filed as activators; 410,000 compounds, 0.2% hits; active = well fitted activation curve with a large enough effect; inconclusive = small, poorly fitted or top-dose-only effect; cell line not stated here; note: % of control where 0% means no effect; nearly all actives have a fitted effect of over 65% in size
#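 Stable cell line, 250 cells/well, 12 h attachment; compounds pinned at 5 concentrations, 24 h; CCCP control. Fixed with nuclear dye, primary antibodies 12 h at 10 degrees C, secondary plus cell stain; laser-scanning cytometer read.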
# Active calls of the source: *; i = inactive; ? = inconclusive; . = no result given; [ ] = dose if it differs, or a comment. Hits are enriched below; roughly 6.7% of the tested compounds scored in any of these assays. Unless noted, calls come from the whole dose curve; as a rule, active = well fitted curve in the direction sought with a large enough effect; inconclusive = small, poorly fitted or top-dose-only effect, or another doubt; inactive = no such curve, though single readings can be large; an effect the other way counts as inactive or inconclusive. Potency is the fitted concentration of half-maximal effect.
SMILES,KB-V1 cytotox,KB-3-1 cytotox,MCF10A rereplic,SW480 rerep,PINK1 expr mod
CC1=C(CC(=O)O)c2cc(F)ccc2/C1=C/c1ccc(S(C)=O)cc1 (stereo not drawn),i,i,-42%,-16%,.
CCn1c(C(=O)NCCCN2CCc3ccccc3C2)cc2sccc21,9.2µM*,i,6%,?,-3%[38.3 µM]
CC(OC(=O)c1c2c(nc3ccccc13)/C(=C\c1ccc3c(c1)OCO3)CCC2)C(=O)Nc1ccc(S(N)(=O)=O)cc1 (stereo not drawn),i,i,3.3µM*,21µM*,-1%
CC(=O)Nc1ccc(-c2ccnc3c2CC(C)(C(=O)NCc2cccc(Cl)c2)O3)cc1 (stereo not drawn),?,?,.,.,6%
Cc1cc(C)nc(Nc2ncc(O)n2-c2ccc(C)c(Cl)c2)n1,i,i,2%,-11%,0%
COc1cccc(-c2cnc(C(O)c3ccc(F)c(C)c3)[nH]2)c1 (stereo not drawn),i,i,.,.,2%
Cc1cc(C(=O)N2CCN(Cc3ccc4c(c3)OCO4)CC2)cs1,15µM*,i,?,-6%,0%[38.3 µM]
N=c1c(S(=O)(=O)c2ccc(Br)cc2)cc2c(=O)n3ccccc3nc2n1CCN1CCOCC1,i,i,16µM*,?,3%
O=[N+]([O-])c1ccc(/C=C/c2nc3ccc([N+](=O)[O-])cc3[nH]2)cc1,3.7µM*,i,-1%,-4%,?
O=C(CCl)NNC(=O)c1c(O)c2ccccc2[nH]c1=O,?,15µM*,20%,?,5%
Cc1ccc2nc3ccc(N4CCCC4)nn3c(=O)c2c1,?,i,2%,0%,1%
O=C(O)c1ccc(N/N=C/c2ccc(-c3ccc(Cl)cc3Cl)o2)cc1,i,23µM*,?,23µM*,?
Cc1cc(C)cc(Nc2cnn(C34CC5CC(CC(CC(=O)O)(C5)C3)C4)c(=O)c2Cl)c1,i,i,23µM*,?,1%[38.3 µM]
COc1ccc(C(=O)Cn2nc(CNc3ccc(Br)cc3)[n+]3c2CCCCC3)cc1,i,21µM*,?,12%,20%
CSc1ncc2c(=O)[nH]c(-c3ccccc3)nc2n1,i,i,2%,23%,2%
COc1cc(OC)c(NC(=O)C2CCN(S(=O)(=O)c3c(C)noc3/C=C/c3c(C)cc(C)cc3C)CC2)cc1Cl,.,.,.,.,0%
Cc1nn(Cc2ccc(Cl)cc2Cl)c(C)c1NC(=O)c1nn(C)cc1Cl,?,?,-6%,-14%,-2%[38.3 µM]
O=C1CC(N2CCN(Cc3ccccc3)CC2)C(=O)N1CCc1ccccc1 (stereo not drawn),i,i,26µM*,-5%,14%[38.3 µM]
COC(=O)/C(=C/c1ccccc1)NC(=O)c1ccco1,i,i,10%,-2%,0%
CCOc1ccccc1OCC(=O)Nc1nnc(COC)s1,18µM*,i,5%,0%,56%[38.3 µM]
O=C(c1cccs1)N1N=C(c2ccccc2)CC1c1ccc(O)cc1 (stereo not drawn),13µM*,i,?,5%,-2%
Cc1ccccc1Nc1c(-c2ccc(N3CCOCC3)cc2)nc2ccc(Br)cn12,i,i,.,.,15%
CCS(=O)(=O)N1CCC2(CC1)OC(=O)C(C)=C2C(=O)NCc1ccccc1C,i,i,.,.,-1%
C/C(=N\NC(=O)CO/N=C(\C)c1cccs1)c1ccc(N)cc1,i,i,4%,-2%,0%
CCOc1ccc(CNC(=O)CS(=O)(=O)c2cccc3nsnc23)cc1,?,i,.,.,-1%
CCOC(=O)c1[nH]c2ccccc2c1NC(=O)c1ccccc1OCC,?,1.6µM*,.,.,-1%
O=C(COc1ccc(Cl)cc1Cl)NCc1ccncc1,18µM*,i,0%,-10%,3%
NC(=O)C1(N2CCCCC2)CCN(c2nc(-c3ccc(Br)cc3)cs2)CC1,23µM*,i,?,-3%,20%[38.3 µM]
CC(=O)C1(O)C(C)CC2C3CCC4CC(O)CCC4(C)C3=CCC21C (stereo not drawn),i,i,18µM*,?,?
O=C(Nc1nc2ccc(SC(F)F)cc2s1)c1ccc(NS(=O)(=O)c2ccc(F)c(F)c2)cc1,?,i,18µM*,-3%,21%
